Experimental data: article PMC5540273 (PLoS ONE, 2017)
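Note: KINOMEscan kinase panel screen.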

What follows are compounds tested on MKK7. Details: concentration: 1 μM, replicates: in singlicate; n = 1.
With `CCn1c(-c2cccnc2O)nc2cnccc21` [SB-736715] the “%Inh” value was 0%. For `Cl.Oc1ccc(-c2nc(-c3ccccc3)[nH]c2-c2ccncc2)cc1` [SB-428218], the “%Inh” value was 0%. In the case of `CC(=O)Nc1nc2cnc(Nc3cc(NC(=O)c4cccc(CCC#N)c4)ccc3C)nc2s1`, the “%Inh” value is reported as 0%. `O=S(=O)(c1ccc(-c2ccnc3[nH]ccc23)cc1)N1CCCC1` [GSK846226] was tested, and the “%Inh” value was 0%. For `CN1C(=O)C(Nc2ccc(Cl)c(C(=O)O)c2)=C(c2ccc(Cl)cc2)C1=O` [SB-404290], the “%Inh” value was 0%. With `Fc1cc(Cl)ccc1Nc1ccnc2cc(I)ccc12` [GW551191] the “%Inh” value was 0%. `O=c1cc(N2CCOCC2)nc2n(Cc3cccc(Cl)c3Cl)ccn12` [GSK2286295] was tested, and the “%Inh” value was 0%. `Cn1ccc2ncnc(Oc3ccc(NC(=O)Nc4ccccc4)cc3)c21` was tested, and the “%Inh” value was 20%. `COc1cc(Nc2nccc(N3CCC(NC(=O)Nc4cc(C)ccc4C)C3)n2)cc(OC)c1OC` (stereo not drawn) [GSK1379762] was tested, and the “%Inh” value was 0%. In the case of `CC(C)(C)c1ccc(C(=O)Nc2cn3cc(Cl)ccc3n2)cc1`, the “%Inh” value is reported as 0%. `COc1ccccc1CNC(=O)c1cc(C(=O)c2ccccc2C)c[nH]1` [GSK364507] was tested, and the “%Inh” value was 0%. For `O=C(O)COc1ncnc2cc(-c3ccc4[nH]ncc4c3)sc12`, the “%Inh” value was 0%. In the case of `CS(=O)(=O)c1ccc(-c2nc3n(c2-c2ccncc2)CCC3)cc1` [SKF-105942], the “%Inh” value is reported as 0%. `Cc1c(Cn2ccn3c(=O)cc(N4CCOCC4)nc23)cccc1C(F)(F)F` [GSK2289044] was tested, and the “%Inh” value was 16%. With `O=C(Nc1n[nH]c2cc(-c3cccc(F)c3F)ccc12)C1CC1` [SB-733894] the “%Inh” value was 0%. For `Cc1csc(-c2nc(Nc3ccncc3)c3ccccc3n2)n1` [GW869640], the “%Inh” value was 10%. For `Cl.NC(=O)c1cccc(Nc2nccc(Nc3ccc(Oc4cccc(Cl)c4)c(Cl)c3)n2)c1` [GW659008], the “%Inh” value was 0%. For `O=C1NC(=O)C(N2CCc3ccccc32)=C1c1ccccc1Cl` [SB-373598], the “%Inh” value was 20%. In the case of `COC(=O)c1c(-c2ccccc2)c2cc(C(=O)O)ccc2c(=O)n1Cc1ccccc1`, the “%Inh” value is reported as 0%. In the case of `Cc1cc(-c2ccc3c(c2)CC[C@@H](N[C@@H](C)c2ccccc2)C3)cnc1N.Cl` [GW412617], the “%Inh” value is reported as 1%. `Nc1ncnc2[nH]c(-c3ccccc3)nc12` [AH5015] was tested, and the “%Inh” value was 0%. For `O=C(Nc1n[nH]c2nc(-c3nccs3)c(Br)cc12)C1CC1` [SB-742251], the “%Inh” value was 0%. `Cc1ccccc1-n1cnc2c(N)ncnc21` [SKF-97510] was tested, and the “%Inh” value was 0%. `Clc1cc(Cl)cc(Nc2ccnc(Nc3cc(Cl)cc(Cl)c3)n2)c1` [GSK175726] was tested, and the “%Inh” value was 13%. In the case of `Cn1ccc2ncnc(Oc3ccc(Nc4nc5ccccc5[nH]4)cc3)c21`, the “%Inh” value is reported as 0%. In the case of `CCCc1ccc(S(=O)(=O)NC2CCN(c3ccnc(Nc4ccc(F)cc4)n3)C2)cc1` (stereo not drawn) [GSK1379715], the “%Inh” value is reported as 0%. `COc1cc2nccc(Nc3ccc(NC(=O)c4ccc(C)cc4)c(O)c3)c2cc1OC.Cl` [GW440132] was tested, and the “%Inh” value was 0%. In the case of `CCn1c(-c2ccccn2)nc2cnccc21` [SB-736398], the “%Inh” value is reported as 0%. With `Cl.O=C(Nc1cccc(-c2nn3ncccc3c2-c2ccnc(Nc3cccnc3)n2)c1)c1c(F)cccc1F` [GSK312879] the “%Inh” value was 20%. For `Cc1ccc(NC(=O)Nc2cccc(Cl)c2)cc1-c1ccc(C(=O)Nc2ccncc2)cc1` [GSK1398468], the “%Inh” value was 30%. With `O=C(Nc1ccc2c(c1)OCO2)NC1CCN(c2ccnc(Nc3ccc(F)cc3)n2)C1` (stereo not drawn) [GSK1379724] the “%Inh” value was 0%. With `COc1ccc(Nc2nccc(NCCNC(=O)Nc3ccccc3F)n2)cc1` [GSK1379901] the “%Inh” value was 55%. With `COc1ccc(Nc2nccc(-c3cccc(NC(=O)c4cc5cc(F)ccc5[nH]4)c3)n2)cc1` [GSK1229782] the “%Inh” value was 21%. For `Cc1cc(N2Cc3ccccc3C2)nc(Nc2ccc(S(=O)(=O)N3CCOCC3)cc2)n1.Cl` [GSK1669917], the “%Inh” value was 0%. For `COc1ccc(CNC(=O)NC2CCN(c3ccnc(Nc4cc(OC)c(OC)c(OC)c4)n3)C2)cc1` (stereo not drawn) [GSK1379748], the “%Inh” value was 0%. For `Cc1ccc(-c2cc(-c3c[nH]nc3-c3ccccn3)ccn2)cc1` [GW684088], the “%Inh” value was 14%.

The compounds below were run on MKNK1. Details: concentration: 1 μM, replicates: in singlicate; n = 1.
`CCn1c(-c2cccnc2O)nc2cnccc21` [SB-736715] was tested, and the “%Inh” value was 17%. With `Cl.Oc1ccc(-c2nc(-c3ccccc3)[nH]c2-c2ccncc2)cc1` [SB-428218] the “%Inh” value was 0%. For `CC(=O)Nc1nc2cnc(Nc3cc(NC(=O)c4cccc(CCC#N)c4)ccc3C)nc2s1`, the “%Inh” value was 3%. With `O=S(=O)(c1ccc(-c2ccnc3[nH]ccc23)cc1)N1CCCC1` [GSK846226] the “%Inh” value was 14%. With `CN1C(=O)C(Nc2ccc(Cl)c(C(=O)O)c2)=C(c2ccc(Cl)cc2)C1=O` [SB-404290] the “%Inh” value was 0%. With `Fc1cc(Cl)ccc1Nc1ccnc2cc(I)ccc12` [GW551191] the “%Inh” value was 0%. For `O=c1cc(N2CCOCC2)nc2n(Cc3cccc(Cl)c3Cl)ccn12` [GSK2286295], the “%Inh” value was 7%. With `Cn1ccc2ncnc(Oc3ccc(NC(=O)Nc4ccccc4)cc3)c21` the “%Inh” value was 13%. In the case of `COc1cc(Nc2nccc(N3CCC(NC(=O)Nc4cc(C)ccc4C)C3)n2)cc(OC)c1OC` (stereo not drawn) [GSK1379762], the “%Inh” value is reported as 9%. For `CC(C)(C)c1ccc(C(=O)Nc2cn3cc(Cl)ccc3n2)cc1`, the “%Inh” value was 0%. In the case of `COc1ccccc1CNC(=O)c1cc(C(=O)c2ccccc2C)c[nH]1` [GSK364507], the “%Inh” value is reported as 5%. For `O=C(O)COc1ncnc2cc(-c3ccc4[nH]ncc4c3)sc12`, the “%Inh” value was 8%. In the case of `CS(=O)(=O)c1ccc(-c2nc3n(c2-c2ccncc2)CCC3)cc1` [SKF-105942], the “%Inh” value is reported as 9%. With `Cc1c(Cn2ccn3c(=O)cc(N4CCOCC4)nc23)cccc1C(F)(F)F` [GSK2289044] the “%Inh” value was 0%. In the case of `O=C(Nc1n[nH]c2cc(-c3cccc(F)c3F)ccc12)C1CC1` [SB-733894], the “%Inh” value is reported as 0%. In the case of `Cc1csc(-c2nc(Nc3ccncc3)c3ccccc3n2)n1` [GW869640], the “%Inh” value is reported as 0%. In the case of `Cl.NC(=O)c1cccc(Nc2nccc(Nc3ccc(Oc4cccc(Cl)c4)c(Cl)c3)n2)c1` [GW659008], the “%Inh” value is reported as 8%. In the case of `O=C1NC(=O)C(N2CCc3ccccc32)=C1c1ccccc1Cl` [SB-373598], the “%Inh” value is reported as 7%. In the case of `COC(=O)c1c(-c2ccccc2)c2cc(C(=O)O)ccc2c(=O)n1Cc1ccccc1`, the “%Inh” value is reported as 0%. In the case of `Cc1cc(-c2ccc3c(c2)CC[C@@H](N[C@@H](C)c2ccccc2)C3)cnc1N.Cl` [GW412617], the “%Inh” value is reported as 13%. `Nc1ncnc2[nH]c(-c3ccccc3)nc12` [AH5015] was tested, and the “%Inh” value was 0%. With `O=C(Nc1n[nH]c2nc(-c3nccs3)c(Br)cc12)C1CC1` [SB-742251] the “%Inh” value was 59%. With `Cc1ccccc1-n1cnc2c(N)ncnc21` [SKF-97510] the “%Inh” value was 0%. With `Clc1cc(Cl)cc(Nc2ccnc(Nc3cc(Cl)cc(Cl)c3)n2)c1` [GSK175726] the “%Inh” value was 5%. In the case of `Cn1ccc2ncnc(Oc3ccc(Nc4nc5ccccc5[nH]4)cc3)c21`, the “%Inh” value is reported as 0%. `CCCc1ccc(S(=O)(=O)NC2CCN(c3ccnc(Nc4ccc(F)cc4)n3)C2)cc1` (stereo not drawn) [GSK1379715] was tested, and the “%Inh” value was 0%. `COc1cc2nccc(Nc3ccc(NC(=O)c4ccc(C)cc4)c(O)c3)c2cc1OC.Cl` [GW440132] was tested, and the “%Inh” value was 0%. `CCn1c(-c2ccccn2)nc2cnccc21` [SB-736398] was tested, and the “%Inh” value was 26%. `Cl.O=C(Nc1cccc(-c2nn3ncccc3c2-c2ccnc(Nc3cccnc3)n2)c1)c1c(F)cccc1F` [GSK312879] was tested, and the “%Inh” value was 0%. With `Cc1ccc(NC(=O)Nc2cccc(Cl)c2)cc1-c1ccc(C(=O)Nc2ccncc2)cc1` [GSK1398468] the “%Inh” value was 6%. `O=C(Nc1ccc2c(c1)OCO2)NC1CCN(c2ccnc(Nc3ccc(F)cc3)n2)C1` (stereo not drawn) [GSK1379724] was tested, and the “%Inh” value was 0%. With `COc1ccc(Nc2nccc(NCCNC(=O)Nc3ccccc3F)n2)cc1` [GSK1379901] the “%Inh” value was 24%. `COc1ccc(Nc2nccc(-c3cccc(NC(=O)c4cc5cc(F)ccc5[nH]4)c3)n2)cc1` [GSK1229782] was tested, and the “%Inh” value was 26%. `Cc1cc(N2Cc3ccccc3C2)nc(Nc2ccc(S(=O)(=O)N3CCOCC3)cc2)n1.Cl` [GSK1669917] was tested, and the “%Inh” value was 0%. For `COc1ccc(CNC(=O)NC2CCN(c3ccnc(Nc4cc(OC)c(OC)c(OC)c4)n3)C2)cc1` (stereo not drawn) [GSK1379748], the “%Inh” value was 8%. `Cc1ccc(-c2cc(-c3c[nH]nc3-c3ccccn3)ccn2)cc1` [GW684088] was tested, and the “%Inh” value was 0%.
